From PubChem BioAssay (NCI)
The panel holds about 83,000 compounds, 20% with a hit somewhere; the sample as a whole holds those more often.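 Each cell line was grown in a 96-well plate and treated with one concentration of compound for 48 hours. Values below 10 were considered active.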

Experiments:
Experiment in all cases: NCI-60 one-dose screen, 48 h (100 = growth as untreated, 0 = no growth, -100 = all killed)
Details in all cases: 10 µM
MALME-3M melanoma = tested on: MALME-3M melanoma
MDA-MB-231 breast = tested on: MDA-MB-231 breast
RXF 393 renal = tested on: RXF 393 renal
SF-268 CNS = tested on: SF-268 CNS
SF-295 CNS = tested on: SF-295 CNS
SF-539 CNS = tested on: SF-539 CNS
UACC-257 melanoma = tested on: UACC-257 melanoma
M14 melanoma = tested on: M14 melanoma
DU-145 prostate = tested on: DU-145 prostate
K-562 leukemia = tested on: K-562 leukemia

Measured: growth

O=C(CCNNC(=O)c1ccncc1)NCc1ccccc1
inactive: MALME-3M melanoma 110% | MDA-MB-231 breast 60.9% | RXF 393 renal 93.8% | SF-268 CNS 95.8% | SF-295 CNS 105% | SF-539 CNS 95.4% | UACC-257 melanoma 110% | M14 melanoma 103%

C[C@@H](c1ccccc1)[C@@H](C(=O)O)c1ccccc1
inactive: DU-145 prostate 114% | K-562 leukemia 110% | MDA-MB-231 breast 110% | SF-268 CNS 106% | SF-295 CNS 98.6% | SF-539 CNS 96.5% | UACC-257 melanoma 98.8% | M14 melanoma 101%

CCOC(=O)/C(C#N)=C/c1cccc(C)c1
inactive: DU-145 prostate 107% | MALME-3M melanoma 96% | MDA-MB-231 breast 110% | SF-268 CNS 94.1% | SF-295 CNS 97.9% | SF-539 CNS 95.1% | UACC-257 melanoma 104%
